Reference: PubChem BioAssay (NCI)
The panel holds about 83,000 compounds, 20% with a hit somewhere; the sample as a whole holds those more often.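 Negative percent growth values reflect cell death: -40 means 40% of the cells present at the start died, and -100 means all died.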 Unmarked numbers belong to inactive results. The source made the active and inactive calls. Rule for the calls: active = growth percent below 10; inactive = the rest.

Tests used:
Assay in all cases: NCI-60 one-dose screen, 48 h (100 = growth as untreated, 0 = no growth, -100 = all killed)
Conditions in all cases: 10 µM unless noted
DU-145 prostate = tested on: DU-145 prostate
MALME-3M melanoma = tested on: MALME-3M melanoma
MDA-MB-231 breast = tested on: MDA-MB-231 breast
RXF 393 renal = tested on: RXF 393 renal
SF-268 CNS = tested on: SF-268 CNS
SF-295 CNS = tested on: SF-295 CNS
SF-539 CNS = tested on: SF-539 CNS
UACC-257 melanoma = tested on: UACC-257 melanoma
M14 melanoma = tested on: M14 melanoma
HCT-15 colon = tested on: HCT-15 colon
HT29 colon = tested on: HT29 colon
SNB-75 CNS = tested on: SNB-75 CNS
SNB-19 CNS = tested on: SNB-19 CNS
PC-3 prostate = tested on: PC-3 prostate
SK-MEL-5 melanoma = tested on: SK-MEL-5 melanoma
UACC-62 melanoma = tested on: UACC-62 melanoma
LOX IMVI melanoma = tested on: LOX IMVI melanoma
SK-MEL-28 melanoma = tested on: SK-MEL-28 melanoma
U251 CNS = tested on: U251 CNS

Row | Structure (SMILES) | growth (DU-145 prostate) | growth (MALME-3M melanoma) | growth (MDA-MB-231 breast) | growth (RXF 393 renal) | growth (SF-268 CNS) | growth (SF-295 CNS) | growth (SF-539 CNS) | growth (UACC-257 melanoma) | growth (M14 melanoma) | growth (HCT-15 colon) | growth (HT29 colon) | growth (SNB-75 CNS) | growth (SNB-19 CNS) | growth (PC-3 prostate) | growth (SK-MEL-5 melanoma) | growth (UACC-62 melanoma) | growth (LOX IMVI melanoma) | growth (SK-MEL-28 melanoma) | growth (U251 CNS)
1 | CN1CCN(c2ccc3nc(-c4ccc5nc(-c6ccc(OCCC(C)(C)C)cc6)[nH]c5c4)[nH]c3c2)CC1 | -80.9% (active) | 18.2% | -33.3% (active) | -72.1% (active) | 56.6% | 50.9% | -72.3% (active) | 110% | -11.2% (active) | 56.3% | -82.3% (active) | 90.1% | -67.6% (active) | -72.6% (active) | 80.2% | 88.1% | -73.7% (active) | -59.2% (active) | 
2 | CC(C)c1c(C(=O)Nc2ccccc2)c(-c2ccccc2)c(-c2ccc(F)cc2)n1CC[C@@H]1CC=CC(=O)O1 | 26.3% | 8.81% (active) | -25.6% (active) | -84.5% (active) | -33.3% (active) | 82.3% | -18.5% (active) | 16.9% | -11.2% (active) |  | -35.6% (active) | -25% (active) | 14.2% | -39.2% (active) | 21.7% | 18.9% | -75.4% (active) | -57.1% (active) | 
3 | Oc1ccc(Nc2nccc(-c3ccc4ccccc4c3)n2)cc1 | 55.5% | 59.8% | 30.5% | 60.3% | 47.4% | 61.4% | 37% | 26.7% | 11.1% | 16.9% | 39.3% | 36% | 50.9% | 48.6% | 39.8% | 39.4% | 27.1% | 50.6% | 
4 | CC(=O)/C(=C/c1cccc(Cl)c1)C(=O)c1ccccc1 | 92.2% | 85.5% | 84.8% | 93.1% | 79.2% | 96.1% | 105% | 72.3% | 73.1% | 70% | 67.7% | 84.7% | 94.3% | 63.1% | 89.9% | 83.3% | 6.93% (active) | 90.9% | 
5 | COc1ccc(-c2cn3c(-c4ccc(OC)cc4)cnc3c(Oc3ccc4c(C)cc(=O)oc4c3)n2)cc1 | 29.5% | 26.7% | 6.29% (active) | -20.8% (active) | 65.7% | 23.3% | -21.1% (active) | 29.2% | 38.6% | 63.4% | 25.4% | 14.3% |  | 17.7% | 28.6% | 50.1% | 8.02% (active) | -17.4% (active) | 22.6%
6 | C[C@@H]1CC[C@@H]2[C@@H]1[C@H](OC(=O)/C=C/c1ccccc1)[C@]1(C3CCCCC3)C[C@@H](OC(=O)CO)[C@@]2(C)O1 | 81.5% | 104% | 84.7% | 26.9% | 32.1% | 87.5% | 89.6% | 67.8% | 89.9% | 66.2% | 38.4% |  | 88.2% | 22.8% | 85.9% | 73.3% | 76% | 83.8% | 
7 | CN(C)C(=O)c1cc2cnc(Nc3ccc(-c4csc5c(=O)cc(N6CCNCC6)oc45)cc3)nc2n1C1CCCC1 | 29.9% | 60.2% | 9.91% (active) | -78.6% (active) | 19.2% | 15.2% | -33% (active) | 64.4% | 27.1% | 19.9% | -15.1% (active) | 20.5% | 24.9% | 10% | 28.5% | 24.6% | -62.9% (active) | 40.7% | 
8 | COCCOc1ccc(-c2nc3ccc(-c4nc5ccc(N6CCN(C)CC6)cc5[nH]4)cc3[nH]2)cc1 | 29.7% | -38.9% (active) | 8.21% (active) | -62.8% (active) | 7.43% (active) | 48.4% | -30.7% (active) | 8.32% (active) | 1.05% (active) |  | 4.98% (active) | -21.2% (active) | 7.61% (active) | 22.5% | 11.2% | -39.9% (active) | -72.5% (active) | -39.2% (active) | 
9 | CC(C)CC(CC1=CCC2CC1C2(C)C)C1=C(O)C(C)(C)C(=O)C(C)(C)C1=O (stereo not given) | 33.6% | 13.9% | -6.26% (active) | 7.5% (active) | 21.4% | -24.3% (active) | 17% | -23.2% (active) | 20.3% | 13.5% | 1.62% (active) | 19.7% | 16% | 5.09% (active) | -31.2% (active) | 9.64% (active) | 6% (active) | 28.8% | 
10 | NCCN1CCN(c2nccc(-c3ccc4ccccc4c3)n2)CC1 | 84.6% | 60.3% | 23.8% | 43.1% | 63.8% | 90.1% | -4.96% (active) | 68.4% | -66.8% (active) | 4.28% (active) | -33.6% (active) | 82.1% | 63.9% | 45.6% | 54.9% | -65.3% (active) | -64.8% (active) | -43.4% (active) | 
11 | CSc1nc(NCCCNc2ccnc3cc(Cl)ccc23)cc(-c2ccccc2)n1 | 81.3% | 56.9% | 45.4% | 60.9% | 67.9% | 56.9% |  | 68.1% | -42.5% (active) | 46.2% | 9.09% (active) | 56.9% | 91.9% | 59.9% | 52.6% | 91% | 31.2% | -52.2% (active) | 53.3%
12 | COc1ccc(-c2cc(-c3cccnc3)nc3sc4c(=O)n(-c5ccc(C)cc5)nnc4c23)cc1OC | 107% | 96% | 79.6% | 101% | 101% | 96.6% | 93.4% | 104% | 104% | 103% | 105% | 85.8% |  | 95.8% | 97.4% | 98.7% | 97.2% | 99.9% | 104%
13 | Oc1cccc(Nc2nccc(-c3ccc4ccccc4c3)n2)c1 | 27.3% | 68% | 37.2% | 37.8% | 47.3% | 25.2% | 11% | 47.3% | 8.25% (active) | 22.2% | 56.8% | 23.3% | 28.7% | 28.1% | 32.5% | 32.9% | 32.5% | 49.5% | 
14 | O=C1C(Cl)=C(Cl)C(=O)c2c1nc1n2CCCC1 | 96.9% | 73.2% | 96.2% | 99.5% | 95.9% | 100% | 99.9% | 96% | 105% | 103% | 99.7% | 126% | 96.4% | 88.5% | 98.8% | 93.7% | 85.8% | 113% | 
15 | O=C(CCN1CCOCC1)Nc1ccc(Cn2nnc3c2C(=O)c2nnn(Cc4ccc(NC(=O)CCN5CCOCC5)cc4)c2C3=O)cc1 | 60.6% | -69.9% (active) | -4.23% (active) | 65.5% | 1.49% (active) | 50.8% |  | -80.5% (active) | 35.9% | 93.6% | 1.57% (active) | -86.7% (active) | 27.1% | 17.7% | -72.9% (active) | -17.3% (active) | -21.9% (active) | 31.7% | -58.7% (active)
16 | O=C(/C=C/c1cccc(Br)c1)c1ccccc1 | 92.1% | 99.3% | 92.7% | 89.9% | 89% | 94.9% | 103% | 81.7% | 91.1% | 76.6% | 67.9% | 88.4% | 96% | 68.1% | 92.3% | 92.6% | 78.2% | 100% | 
